Records with an inconclusive call do not appear. Calls of active or inactive are those of the source. Calls come from the whole dose curve; as a rule, active = well fitted curve in the direction sought with a large enough effect; inconclusive = small, poorly fitted or top-dose-only effect, or another doubt; inactive = no such curve, though single readings can be large; an effect the other way counts as inactive or inconclusive.
Assays:
[1] = Cellular Toxicity (caspase-3) Mesangial (AID 660); conditions: mesangial cells, normalized: DMSO 0%, 100 µM tamoxifen 100%; at 91.7 µM (top of the series);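 note: combined caspase 3 and 7 activity read by Caspase-Glo luminescence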
In short: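 Concentration-response qHTS: compound-induced rise in caspase 3/7 luminescence in human mesangial cells after 16 h, normalized to DMSO and 100 uM tamoxifen controls.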

[2] = Cellular Toxicity (caspase-3) H-4-II-E (AID 663); conditions: H-4-II-E rat hepatoma, scaled: DMSO 0%, 100 µM tamoxifen 100%; at 92.2 µM (top of the series);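 note: cells exposed to compound for 16 hr before readout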
In short: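 Rat hepatoma H-4-II-E cells (1500/well) plated 5 hr, then exposed to compound titrations for 16 hr at 37 °C. Caspase-Glo 3/7 luminescence read after 20 min at RT; data normalized to DMSO and 100 uM tamoxifen, AC50 from Hill fits.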

[3] = Cellular Toxicity (caspase-3) Hek293 (AID 664); conditions: HEK293 caspase-3 activation, DMSO = 0%, 100 µM tamoxifen = 100%; at 92.2 µM (top of the series);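 note: cells exposed to compound for 16 h at 37 °C before readout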
In short: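 Activation of caspase-3/7 is measured as increased luminescence from cleaved peptide-aminoluciferin substrate in HEK293 cells treated 16 hours at 37 °C. AC50 values come from Hill-equation fits of concentration-response data.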

[4] = Cellular Toxicity (caspase-3) N2a (AID 665);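 note: compound exposure lasted 16 h at 37 °C before readout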
In short: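 Plated mouse neuroblastoma N2a cells received titrated compounds for 16 h in complete medium. Caspase activity was then detected with a peptide-aminoluciferin luminescent reagent.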

[5] = Cellular Toxicity (caspase-3) NIH 3T3 (AID 666);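 note: caspase signal read after 16 h compound exposure; 0% = DMSO basal and 100% = 100 µM tamoxifen stimulation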
In short: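 Concentration-response qHTS in NIH 3T3 mouse fibroblasts scores caspase-3/7 activation as rising luminescence after 16 hr compound exposure. Signals are scaled between DMSO-only and 100 uM tamoxifen.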

[6] = Cellular Toxicity (caspase-3) Renal Proximal Tubule (AID 667); conditions: Potency: caspase-3 activation;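 note: cells exposed to compound for 16 hours at 37 °C before detection; 0% = DMSO basal and 100% = 10 µM staurosporine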
In short: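 AC50 derived by standard Hill fit of concentration-response data, normalized between DMSO basal and 10 uM staurosporine as 100% stimulation. Cells: primary rat kidney proximal tubule, 16 h treatment at 37 °C.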

[7] = target: Cytochrome P450 3A4 (Homo sapiens) (UniProt P08684); assay: qHTS Assay for Inhibitors and Substrates of Cytochrome P450 3A4 (AID 884); note: % is set by controls: 0 for no effect and ±100 for the full control effect; nearly all actives have a fitted effect of over 50% in size
In short: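 20 nM human CYP3A4 with 25 uM Luciferin-PPXE (at KM) in 200 mM KPO4, preincubated 10 min with compound; NADPH regeneration started a 60 min RT reaction. Luciferin detected by luminescence, normalized to 57 uM ketoconazole as full inhibition.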

[8] = Cell Viability - LYMP2-001 (AID 921);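 note: cells exposed to compound for 24 h at 37 °C; 0% = DMSO only and full inhibition = tetraoctylammonium bromide control wells; nearly all actives have a fitted effect of over 70% in size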
In short: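 Steps: seed 2500 lymphoblastoid cells/well; 5 hr, 37 C; add compound; 24 hr, 37 C; CellTiter-Glo reagent, 30 min room temperature; read luminescence. Concentration-response modeled by Hill equation for AC50.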

[9] = MultiTox-Fluor Cytotoxicity Assay - LYMP1-001 - Dead Cells (AID 946)
In short: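 Cytotoxicity as increased dead-cell protease fluorescence (bis-AAF-R110, 485/520 nm), read 60 min after MultiTox-Fluor reagent. Human lymphoblastoid line exposed 16 h; Hill-fitted AC50, with DMSO as 0% and 15 uM tetraoctylammonium bromide as 100%.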

[10] = MultiTox-Fluor Cytotoxicity Assay - LYMP1-001 - Live Cells (AID 947);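 note: 0% = DMSO only and full inhibition = tetraoctylammonium bromide control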
[11] = Cell Viability - LYMP1-002 - Assay at 16 hr (AID 948);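 note: 0% = DMSO alone and full effect = 92 µM tetraoctylammonium bromide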
In short: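 Seed 2500 LYMP1-002 cells per well in complete medium and hold 5 hr at 37 C. Add compound across a concentration series and incubate 16 hr at 37 C. Add CellTiter-Glo, wait 30 min at room temperature, read luminescence.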

[12] = MultiTox-Fluor Cytotoxicity Assay - LYMP1-002 - Live Cells (AID 955); note: % is set by controls: 0 for no effect and ±100 for the full control effect
In short: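 Cytotoxicity in the human lymphoblastoid line LYMP1-002 is measured as loss of live-cell protease activity after 16 h treatment in complete culture medium. AC50 is derived from Hill-equation fits of qHTS concentration-response data.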

[13] = MultiTox-Fluor Cytotoxicity Assay - LYMP1-002 - Dead Cells (AID 960); note: nearly all actives have a fitted effect of over 60% in size
In short: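 Acute cytotoxicity in a human lymphoblastoid line is scored as rising dead-cell protease signal after 16 hr exposure at 37 C, measured fluorometrically (485/520).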

[14] = MultiTox-Fluor Cytotoxicity Assay - LYMP1-003 - Dead Cells (AID 961); note: nearly all actives have a fitted effect of over 70% in size
In short: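 Dead-cell protease release, detected as bis-AAF-R110 fluorescence at 485/520 nm, was measured in LYMP1-003 cells after 16 h compound treatment at 37 C. AC50 values came from Hill-modeled qHTS curves normalized to DMSO (0%) and 15 uM tetraoctylammonium bromide (100%).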

[15] = MultiTox-Fluor Cytotoxicity Assay - LYMP1-003 - Live Cells (AID 962);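 note: 0% = DMSO only and full loss = 92 µM tetraoctylammonium bromide; cytotoxic hits lower the live-cell protease signal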
In short: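 Cells plated at 2500 per well and incubated 5 hr; compounds added and incubated 16 hr at 37 C; MultiTox-Fluor reagent added for 60 min at room temperature; fluorescence of liberated AFC measured at 405/510 nm.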

[16] = Cell Viability - LYMP1-003 - Assay at 40 hr (AID 964); note: % is set by controls: 0 for no effect and ±100 for the full control effect; nearly all actives have a fitted effect of over 60% in size
In short: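 This qHTS cytotoxicity screen treats human lymphoblastoid cells (LYMP1-003) with compounds for 40 hr and quantifies cellular ATP via luciferase luminescence.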

[17] = Cell Viability - LYMP2-003 (AID 965);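 note: cells exposed to compounds for 24 h before reading; 0% = DMSO only and full effect = 92 µM tetraoctylammonium bromide; nearly all actives have a fitted effect of over 50% in size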
In short: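 Seed 2500 lymphoblastoid cells/well; incubate 5 hr, 37 C; add compounds; incubate 24 hr, 37 C; add CellTiter-Glo, 30 min RT; read luminescence. AC50 from Hill fit.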

[18] = Cell Viability - LYMP1-003 - Assay at 24 hr (AID 963);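 note: plate controls were DMSO only for no effect and tetraoctylammonium bromide positive control for full effect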
In short: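 Acute toxicity in LYMP1-003 lymphoblastoid cells: 24 hr compound treatment at 37 C, ATP measured with CellTiter-Glo after 30 min at room temperature. AC50 derived by fitting the Hill equation to qHTS titrations.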

[19] = target: Cytochrome P450 3A4 (Homo sapiens) (UniProt P08684); assay: qHTS Assay for Activators of Cytochrome P450 3A4 (AID 885); note: nearly all actives have a fitted effect of over 65% in size
In short: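 Signal was normalized against complete inhibition by 57 uM ketoconazole. The reaction used 20nM CYP3A4 with 25uM Luciferin-PPXE, 10-min compound preincubation and a 60-min NADPH-supported step at RT.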

Chain of Cytochrome P450 3A4 (Homo sapiens) (P08684 whole entry, looked up): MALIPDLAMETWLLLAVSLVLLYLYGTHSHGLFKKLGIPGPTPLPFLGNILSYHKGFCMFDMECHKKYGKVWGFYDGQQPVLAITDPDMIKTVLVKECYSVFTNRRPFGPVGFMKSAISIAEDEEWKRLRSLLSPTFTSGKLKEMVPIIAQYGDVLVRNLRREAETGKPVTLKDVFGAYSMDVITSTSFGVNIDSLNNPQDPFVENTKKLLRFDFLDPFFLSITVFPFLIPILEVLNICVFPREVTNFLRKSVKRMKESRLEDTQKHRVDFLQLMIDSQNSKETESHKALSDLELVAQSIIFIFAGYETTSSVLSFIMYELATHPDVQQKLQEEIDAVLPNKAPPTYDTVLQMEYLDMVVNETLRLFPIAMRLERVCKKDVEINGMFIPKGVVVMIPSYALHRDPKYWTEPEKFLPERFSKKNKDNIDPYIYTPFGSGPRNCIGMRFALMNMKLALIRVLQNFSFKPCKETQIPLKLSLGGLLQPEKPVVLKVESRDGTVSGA

C=C(C)C(=O)OC
inactive: caspase-3 activation [1] 0.161% | caspase-3 activation [2] 1.27% | caspase-3 activation [3] 1.97% | outcome [4] | outcome [5] | Potency [6] | Potency [7] | Potency [8] | outcome [9] | outcome [10] | outcome [11] | outcome [12] | outcome [13] | Potency [14] | Potency [15] | Potency [16] | Potency [17]

CC(N)CN (stereo not given)
inactive: caspase-3 activation [1] 2.7% | caspase-3 activation [2] 0.364% | caspase-3 activation [3] 3.47% | outcome [4] | outcome [5] | Potency [6] | Potency [7] | Potency [8] | outcome [11] | outcome [12] | outcome [13] | Potency [14] | Potency [15] | Potency [18] | Potency [17]

CCCCC(CC)CO (stereo not given)
inactive: caspase-3 activation [1] -0.254% | caspase-3 activation [2] 1.2% | caspase-3 activation [3] 1.6% | outcome [4] | outcome [5] | Potency [6] | Potency [7] | Potency [8] | outcome [9] | outcome [10] | outcome [11] | outcome [12] | outcome [13] | Potency [14] | Potency [15] | Potency [18] | Potency [16] | Potency [17]

CCNc1cc(O)ccc1C
inactive: caspase-3 activation [1] 0.47% | caspase-3 activation [2] 1.36% | caspase-3 activation [3] 0.389% | outcome [4] | outcome [5] | Potency [6] | outcome [19] | Potency [8] | outcome [9] | outcome [11] | outcome [12] | outcome [13] | Potency [14] | Potency [18] | Potency [17]

Nc1cc([N+](=O)[O-])ccc1C(=O)O
inactive: caspase-3 activation [1] -0.673% | caspase-3 activation [2] -1.05% | caspase-3 activation [3] -2.97% | outcome [4] | outcome [5] | Potency [6] | outcome [19] | Potency [8] | outcome [9] | outcome [11] | outcome [12] | outcome [13] | Potency [14] | Potency [15] | Potency [18] | Potency [16] | Potency [17]

Nc1ccc([N+](=O)[O-])c(N)c1
inactive: caspase-3 activation [1] -0.0443% | caspase-3 activation [2] -0.185% | caspase-3 activation [3] -0.316% | outcome [4] | outcome [5] | Potency [6] | Potency [7] | Potency [8] | outcome [9] | outcome [10] | outcome [11] | outcome [12] | outcome [13] | Potency [14] | Potency [15] | Potency [18] | Potency [16] | Potency [17]

N#Cc1ccccc1
inactive: caspase-3 activation [1] -0.669% | caspase-3 activation [2] 0.346% | caspase-3 activation [3] 1.36% | outcome [4] | outcome [5] | Potency [6] | Potency [7] | Potency [8] | outcome [9] | outcome [10] | outcome [11] | outcome [12] | outcome [13] | Potency [14] | Potency [15] | Potency [18] | Potency [16] | Potency [17]

CCOCCOCC
inactive: caspase-3 activation [1] 0.404% | caspase-3 activation [2] 1.77% | caspase-3 activation [3] 4.51% | outcome [4] | outcome [5] | Potency [6] | Potency [7] | Potency [8] | outcome [9] | outcome [10] | outcome [12] | outcome [13] | Potency [14] | Potency [15] | Potency [18] | Potency [16] | Potency [17]

NC(=O)/N=N/C(N)=O
inactive: caspase-3 activation [1] -0.26% | caspase-3 activation [2] 1.22% | caspase-3 activation [3] -1.75% | outcome [4] | outcome [5] | Potency [6] | outcome [19] | Potency [8] | outcome [9] | outcome [11] | outcome [12] | outcome [13] | Potency [15] | Potency [18] | Potency [17]

— PubChem BioAssay (NCATS)
